Results from PubChem BioAssay (EPA / NIEHS).
Calls of active or inactive are those of the source. Rule for the calls: active = hit-call score of the fitted dose curve at least 0.9, where 1 is the maximum; inactive = score below 0.9.

Biological target: Transcription factor E2F1 (Homo sapiens) (UniProt Q01094)
Assay: ATG_E2F_CIS: Attagene CIS-FACTORIAL HepG2 Assay for human E2F Transcription Factor 1 (AID 2282935)
Conditions: HepG2 Attagene cis-reporter, E2F reporter RNA transcripts; actives raise or lower the signal
How it was run: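 Transient MRTU transfection of HepG2; 24 h compound exposure; RNA → oligo(dT) RT → PCR → FAM label → HpaI cut → CE fluorescence. Gain/loss of signal fit against DMSO.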

Transcription factor E2F1 (Homo sapiens), sequence (Q01094 whole entry, looked up): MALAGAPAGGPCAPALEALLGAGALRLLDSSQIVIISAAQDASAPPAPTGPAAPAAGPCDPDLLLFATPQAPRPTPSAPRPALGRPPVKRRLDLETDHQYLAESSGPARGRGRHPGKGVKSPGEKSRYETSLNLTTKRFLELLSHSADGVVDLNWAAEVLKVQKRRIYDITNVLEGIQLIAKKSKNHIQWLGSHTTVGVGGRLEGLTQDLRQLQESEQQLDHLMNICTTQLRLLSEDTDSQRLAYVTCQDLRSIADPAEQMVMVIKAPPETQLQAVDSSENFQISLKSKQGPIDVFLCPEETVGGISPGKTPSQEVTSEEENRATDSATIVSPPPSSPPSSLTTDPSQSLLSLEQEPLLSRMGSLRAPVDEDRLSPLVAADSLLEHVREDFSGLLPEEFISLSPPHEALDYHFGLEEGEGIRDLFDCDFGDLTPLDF

Row | Structure (SMILES) | outcome
1 | CCN(CC)c1ccccc1 | inactive
2 | CC(C)Nc1ccc(Nc2ccccc2)cc1 | inactive
3 | OCC1CO1 (stereo unspecified) | inactive
4 | CCCCC(CC)COP(=O)(Oc1ccccc1)Oc1ccccc1 (stereo unspecified) | inactive
5 | CCCCCCCc1ccc(O)cc1 | inactive
6 | ClC(Cl)c1ccccc1 | inactive
7 | COP(N)(=S)OC | inactive
8 | CCCCN(CCCC)N=O | inactive
9 | CC(C)(C)N(NC(=O)c1ccc(Cl)cc1)C(=O)c1ccccc1 | inactive
10 | c1ccc2c(c1)Nc1ccccc1S2 | inactive
11 | O=P(Oc1ccccc1)(Oc1ccccc1)Oc1ccccc1 | inactive
12 | CCNc1nc(Cl)nc(NC(C)(C)C)n1 | inactive
13 | O=NN1CCCC1 | inactive

Test system: not listed separately
Assay: ATG_E_Box_CIS: Attagene CIS-FACTORIAL HepG2 Assay for human Enhancer Box (E-box) (AID 2282936)
Conditions: HepG2 E-box cis-reporter transcription, actives raise or lower the signal
How it was run: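 Transiently transfected HepG2, endogenous TF-driven reporters, 24 h dosing. Readout: RT-PCR plus capillary electrophoresis of fluorescent reporter fragments. Gain or loss of signal fitted bidirectionally against DMSO baseline.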

Row | Structure (SMILES) | outcome | AC50
14 | c1ccc2c(c1)sc1ccccc12 | inactive | 
15 | Nc1ccc(Cl)cc1 | inactive | 
16 | Nc1ccc2ccccc2c1 | inactive | 
17 | Nc1ccc([N+](=O)[O-])cc1Cl | inactive | 
18 | CCOP(=S)(OCC)SCSCC | inactive | 
19 | CCOP(=S)(S)OCC | inactive | 
20 | OCC(F)(F)OC(F)(F)C(F)(F)OC(F)(F)C(F)(F)OC(F)(F)F | inactive | 
21 | O=C(O)C(F)(F)C(F)(F)C(=O)O | inactive | 
22 | Cc1cc(C)c(C(=O)P(=O)(c2ccccc2)c2ccccc2)c(C)c1 |  | 54.9 µM (active)
23 | CC(C)(C)OOC(C)(C)C | inactive | 
24 | Cn1[nH]nnc1=S | inactive | 
25 | CCOP(=S)(Oc1ccc([N+](=O)[O-])cc1)c1ccccc1 (stereo unspecified) | inactive | 
26 | FC(F)(F)C(F)(C(F)(F)F)C(F)(F)C(F)(F)CC1CO1 (stereo unspecified) | inactive | 
27 | CCOC(=O)c1ccccc1N | inactive | 
28 | Oc1ccccc1Br | inactive | 
29 | CCOc1ccc(C(C)(C)COCc2cccc(Oc3ccccc3)c2)cc1 | inactive | 
30 | CCCCc1ccccc1 | inactive | 
31 | CC1=C(C(=O)Nc2ccccc2)S(=O)(=O)CCO1 |  | 21.8 µM (active)
32 | ClC(Cl)=C(c1ccc(Cl)cc1)c1ccccc1Cl |  | 63.6 µM (active)
33 | CCCCC(CC)COC(=O)c1c(Br)c(Br)c(Br)c(Br)c1C(=O)OCC(CC)CCCC (stereo unspecified) | inactive | 

Row | Structure (SMILES) | outcome | AC50
34 | OCC(F)(F)OC(F)(F)C(F)(F)OC(F)(F)C(F)(F)OC(F)(F)CO | inactive | 
35 | COP(=O)(O)OC | inactive | 
36 | Clc1ccc(Oc2ccccc2)cc1 | inactive | 
37 | N#Cc1ccc(O)cc1 | inactive | 
38 | O=C(O)C1C(C(=O)O)C2(Cl)C(Cl)=C(Cl)C1(Cl)C2(Cl)Cl (stereo unspecified) | inactive | 
39 | CC(O)C#N (stereo unspecified) | inactive | 
40 | CCN(CC)c1ccccc1 | inactive | 
41 | CC(C)Nc1ccc(Nc2ccccc2)cc1 |  | 54.8 µM (active)
42 | OCC1CO1 (stereo unspecified) | inactive | 
43 | CCCCC(CC)COP(=O)(Oc1ccccc1)Oc1ccccc1 (stereo unspecified) | inactive | 
44 | CCCCCCCc1ccc(O)cc1 | inactive | 
45 | ClC(Cl)c1ccccc1 | inactive | 
46 | COP(N)(=S)OC | inactive | 
47 | CCCCN(CCCC)N=O | inactive | 
48 | CC(C)(C)N(NC(=O)c1ccc(Cl)cc1)C(=O)c1ccccc1 | inactive | 
49 | c1ccc2c(c1)Nc1ccccc1S2 | inactive | 
50 | O=P(Oc1ccccc1)(Oc1ccccc1)Oc1ccccc1 | inactive | 
51 | CCNc1nc(Cl)nc(NC(C)(C)C)n1 | inactive | 
52 | O=NN1CCCC1 | inactive | 

Test system: not listed separately
Assay: ATG_M_61_CIS: Attagene CIS-FACTORIAL HepG2 Assay for M61 Transcription Factor (Internal Marker) (AID 2282937)
Conditions: HepG2 Attagene CIS-FACTORIAL M61 internal marker reporter; actives raise or lower the signal
How it was run: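 HepG2 cells transiently transfected with cis-element-driven multiple reporter transcription units, dosed for 24 h. Reporter mRNA measured by RT-PCR, 6-FAM primer-extension labelling, HpaI digestion and capillary electrophoresis; bidirectional fit versus DMSO baseline.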

Row | Structure (SMILES) | outcome | AC50
53 | c1ccc2c(c1)sc1ccccc12 | inactive | 
54 | Nc1ccc(Cl)cc1 | inactive | 
55 | Nc1ccc2ccccc2c1 | inactive | 
56 | Nc1ccc([N+](=O)[O-])cc1Cl | inactive | 
57 | CCOP(=S)(OCC)SCSCC | inactive | 
58 | CCOP(=S)(S)OCC | inactive | 
59 | OCC(F)(F)OC(F)(F)C(F)(F)OC(F)(F)C(F)(F)OC(F)(F)F | inactive | 
60 | O=C(O)C(F)(F)C(F)(F)C(=O)O | inactive | 
61 | Cc1cc(C)c(C(=O)P(=O)(c2ccccc2)c2ccccc2)c(C)c1 |  | 60.7 µM (active)
62 | CC(C)(C)OOC(C)(C)C | inactive | 
63 | Cn1[nH]nnc1=S | inactive | 
64 | CCOP(=S)(Oc1ccc([N+](=O)[O-])cc1)c1ccccc1 (stereo unspecified) | inactive | 
65 | FC(F)(F)C(F)(C(F)(F)F)C(F)(F)C(F)(F)CC1CO1 (stereo unspecified) | inactive | 
66 | CCOC(=O)c1ccccc1N | inactive | 
67 | Oc1ccccc1Br | inactive | 
68 | CCOc1ccc(C(C)(C)COCc2cccc(Oc3ccccc3)c2)cc1 | inactive | 
69 | CCCCc1ccccc1 | inactive | 
70 | CC1=C(C(=O)Nc2ccccc2)S(=O)(=O)CCO1 | inactive | 
71 | ClC(Cl)=C(c1ccc(Cl)cc1)c1ccccc1Cl | inactive | 
72 | CCCCC(CC)COC(=O)c1c(Br)c(Br)c(Br)c(Br)c1C(=O)OCC(CC)CCCC (stereo unspecified) | inactive | 

Row | Structure (SMILES) | outcome | AC50
73 | OCC(F)(F)OC(F)(F)C(F)(F)OC(F)(F)C(F)(F)OC(F)(F)CO | inactive | 
74 | COP(=O)(O)OC | inactive | 
75 | Clc1ccc(Oc2ccccc2)cc1 | inactive | 
76 | N#Cc1ccc(O)cc1 | inactive | 
77 | O=C(O)C1C(C(=O)O)C2(Cl)C(Cl)=C(Cl)C1(Cl)C2(Cl)Cl (stereo unspecified) | inactive | 
78 | CC(O)C#N (stereo unspecified) | inactive | 
79 | CCN(CC)c1ccccc1 | inactive | 
80 | CC(C)Nc1ccc(Nc2ccccc2)cc1 | inactive | 
81 | OCC1CO1 (stereo unspecified) | inactive | 
82 | CCCCC(CC)COP(=O)(Oc1ccccc1)Oc1ccccc1 (stereo unspecified) | inactive | 
83 | CCCCCCCc1ccc(O)cc1 | inactive | 
84 | ClC(Cl)c1ccccc1 | inactive | 
85 | COP(N)(=S)OC | inactive | 
86 | CCCCN(CCCC)N=O | inactive | 
87 | CC(C)(C)N(NC(=O)c1ccc(Cl)cc1)C(=O)c1ccccc1 | inactive | 
88 | c1ccc2c(c1)Nc1ccccc1S2 | inactive | 
89 | O=P(Oc1ccccc1)(Oc1ccccc1)Oc1ccccc1 | inactive | 
90 | CCNc1nc(Cl)nc(NC(C)(C)C)n1 | inactive | 
91 | O=NN1CCCC1 | inactive | 
